Measured values published in PubChem BioAssay (NCATS).
Inconclusive results are not listed. The source made the active and inactive calls. Calls come from the whole dose curve; as a rule, active = well fitted curve in the direction sought with a large enough effect; inconclusive = small, poorly fitted or top-dose-only effect, or another doubt; inactive = no such curve, though single readings can be large; an effect the other way counts as inactive or inconclusive.

Key:
[1] = biological target: Luciferin 4-monooxygenase (Photinus pyralis) (UniProt P08659); experiment: Primary firefly luciferase (FLuc) qHTS assay for identification of artifact compounds. (AID 1845220); note: nearly all actives have a fitted effect of over 60% in size
In short: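 In this counter-screen for luciferase artifacts, test compounds met substrate (10 uM each luciferin and ATP) before 10 nM enzyme started the reaction. Light output was measured 5 min later.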

[2] = Primary fluorescence-based thiol-reactive (MSTI) qHTS assay for identification of artifact compounds. (AID 1845221);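 note: series mostly up to about 54 µM; thiol-reactive compounds lower the probe fluorescence signal; nearly all actives have a fitted effect of over 65% in size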
In short: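 Curve-fitted percent inhibition (4-parameter Hill) derived from fluorescence, Ex 525/Em 598 nm, scaled with Acetyl-MSTI and MSTI; 1 h incubation at room temperature.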

[3] = tested on: Nanoluciferase (engineered Oplophorus gracilirostris luciferase); experiment: Primary Nanoluciferase (NLuc) qHTS assay for identification of artifact compounds. (AID 1845222);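 note: NLuc secreted into diluted conditioned medium of S16 cells; series mostly up to about 54 µM; 0% = DMSO and -100% = no enzyme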
In short: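 Using secreted nanoluciferase in S16 culture medium (0.22 um filtered, 1:55 dilution), compounds were preincubated 15 min at RT. Signal was generated with Nano-Glo reagent (1:100) over 5 min.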

[4] = Primary redox qHTS assay for identification of artifact compounds. (AID 1845223);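 note: 0% = DMSO and 100% = reference compound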
In short: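 Redox-cycling detection via DTT (250 uM final) oxidation coupled to Amplex Red (25 uM)/HRP (250 mU/mL) in HBSS. 15 min preincubation plus 30 min after DTT, room temperature. Ex/Em 525/598 nm; 4-parameter Hill fit against DMSO and 10 uM DA3003.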

CCC(C)(OC(C)=O)C(=O)O[C@H]1[C@H](OC(C)=O)C[C@@H]2[C@@](C)([C@@H]3C[C@H]4C=CO[C@H]4O3)[C@H](C)C[C@H](OC(C)=O)[C@@]2(COC(C)=O)[C@@]12CO2 (stereo partly drawn)
inactive: Potency [1] | Potency [2] | outcome [3] | outcome [4]

COc1cc2c(cc1OC)[C@@]13CCN4CC5=CCO[C@H]6CC(=O)N2[C@H]1[C@H]6[C@H]5C[C@H]43
inactive: Potency [1] | Potency [2] | outcome [3] | outcome [4]

C/C=C(\C)C(=O)OC1C(C)OC(OC2C(C)OC(OC3CCC4(C)C(=CCC5C4CCC4(C)C(C(C)OC6OC(COC7OC(CO)C(O)C(O)C7O)C(O)C(O)C6O)CCC54O)C3)CC2OC)C(O)C1OC (stereo not drawn)
inactive: outcome [1] inactive [at 11.6 µM] | activity change, negative = thiol reactive [2] 16.4% [at 11.5 µM] | activity, negative = inhibition [3] 0% [at 11.6 µM] | redox activity (% of DA3003) [4] -7.77% [at 11.5 µM]

O=C1C[C@@H]2OCC=C3CN4CC[C@]56c7ccccc7N1[C@H]5[C@H]2[C@H]3C[C@H]46
inactive: Potency [1] | Potency [2] | outcome [3] | outcome [4]

CC[C@H]1CN2CC[C@H]1C[C@H]2[C@H](O)c1ccnc2ccc(OC)cc12
inactive: Potency [1] | Potency [2] | outcome [3] | outcome [4]

COC(=O)C1(C)CCC(=O)C2(C)c3c(O)cc(C(C)C)cc3C(O)C(OC(C)=O)C12 (stereo not drawn)
inactive: Potency [1] | Potency [2] | outcome [3] | outcome [4]

COc1ccccc1CN[C@H]1C2CCN(CC2)[C@H]1C(c1ccccc1)c1ccccc1
inactive: Potency [1] | Potency [2] | outcome [3] | outcome [4]

C[C@H]1C(=O)O[C@H]2[C@H](O)[C@]34C5OC(=O)[C@]3(O[C@@H]3OC(=O)[C@H](O)C34[C@H](C(C)(C)C)[C@H]5O)C12O (stereo partly drawn)
inactive: Potency [1] | Potency [2] | outcome [3] | outcome [4]

CC(CCc1ccc(O)cc1)O[C@@H]1O[C@H](CO[C@H]2OC[C@](O)(CO)[C@H]2O)[C@@H](O)[C@H](O)[C@H]1O (stereo partly drawn)
inactive: Potency [1] | Potency [2] | outcome [3] | outcome [4]

Oc1ccc2c3c1O[C@H]1[C@H](N(CCCl)CCCl)CC[C@@]4(O)[C@@H](C2)N(CC2CC2)CC[C@]314
inactive: outcome [1] inactive [at 11.6 µM] | activity change, negative = thiol reactive [2] 7.36% [at 11.5 µM] | activity, negative = inhibition [3] 1.59% [at 11.6 µM] | redox activity (% of DA3003) [4] -0.579% [at 11.5 µM]

Cc1cc(C(=O)CN2CCCC2)c(C)n1-c1ccc(F)cc1
inactive: Potency [1] | Potency [2] | outcome [3] | outcome [4]

C[C@@](O)(COc1ccc(C#N)cc1)C(=O)Nc1ccc(C#N)c(C(F)(F)F)c1
inactive: Potency [1] | Potency [2] | outcome [3] | outcome [4]

CN1CCCC1CCOC(c1cc2nccc(C(=O)O)c2[nH]1)c1ccccc1Cl (stereo not drawn)
inactive: Potency [1] | Potency [2] | outcome [3] | outcome [4]

C[C@@]12C[C@@H](c3ccoc3)OC(=O)C1CC[C@]1(C)[C@H]2[C@H]2C=C[C@]1(O)C(=O)O2 (stereo partly drawn)
inactive: Potency [1] | Potency [2] | outcome [3] | outcome [4]

COC1C(O)C(OC2CCC3(C=O)C(CCC4C3CCC3(C)C(C5=CC(=O)OC5)CCC43O)C2)OC(C)C1OC1OC(CO)C(O)C(O)C1O (stereo not drawn)
inactive: Potency [1] | Potency [2] | outcome [3] | outcome [4]

COC1CC(O[C@H]2CC[C@@]3(C)C(=CCC4C3C(O)[C@@H](O)[C@]3(C)[C@@H](C(C)=O)CC[C@]43O)C2)OC(C)C1OC1CC(OC)C(OC2OC(C)C(O)C(O)C2O)C(C)O1 (stereo partly drawn)
inactive: outcome [1] inactive [at 11.6 µM] | activity change, negative = thiol reactive [2] 105% [at 11.5 µM] | activity, negative = inhibition [3] 4.68% [at 11.6 µM] | redox activity (% of DA3003) [4] 8.26% [at 11.5 µM]

CC1=C2C(=O)C3[C@@H](CC=C4C[C@@H](O)CC[C@@]43C)[C@@H]2CC[C@]12O[C@@H]1C[C@H](C)CN[C@H]1[C@H]2C (stereo partly drawn)
inactive: Potency [1] | Potency [2] | outcome [3] | outcome [4]

CN(C(=O)Cc1ccccc1)C(CN1CCCC1)c1ccccc1 (stereo not drawn)
inactive: Potency [1] | Potency [2] | outcome [3] | outcome [4]

OCCCCC#Cc1cncc(OC[C@@H]2CCN2)c1
inactive: Potency [1] | Potency [2] | outcome [3] | outcome [4]

CC1=C2C[C@H]3[C@@H](CC=C4C[C@@H](O)CC[C@@]43C)[C@@H]2CC[C@]12O[C@@H]1C[C@H](C)CN[C@H]1[C@H]2C
inactive: Potency [1] | Potency [2] | outcome [3] | outcome [4]

CC(C)[C@@H](CN1CC[C@@](C)(c2cccc(O)c2)[C@@H](C)C1)NC(=O)[C@H]1Cc2ccc(O)cc2CN1
inactive: Potency [1] | Potency [2] | outcome [3] | outcome [4]

CN[C@H]1[C@H](O)[C@H](O[C@@H]2[C@@H](O)[C@H](O[C@H]3O[C@H]([C@H](C)O)[C@@H](O)[C@H](O)[C@H]3N)[C@@H](N)C[C@H]2N)OC[C@@]1(C)O
inactive: Potency [1] | Potency [2] | outcome [3] | outcome [4]
